A selection: hits, their analogues and other compounds. The true share with any hit is near 3.4%.
esBAF inh = blocks esBAF chromatin remodeling in mouse ES cells; Bmi1-luciferase knock-in reporter, 24 h; 100% = twice the neutral-well signal; 350,000 tested, 2% active; reporter increase, % at 12.5 µM; in the data active = activation above about 40%; inconclusive = no clear call, values can overlap the other calls;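 note: 0% = median of the plate's neutral control wells and 100% = double that signal; a rise in the Bmi1 reporter signal indicates esBAF inhibition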
miR122 inh = blocks miR-122 activity in Huh7 sensor cells. 340,000 tested, 0.3% active. AID 602342. activation (reporter increase), % at 12.5 µM. Huh7 miR-122 Renilla luciferase sensor, 48 h; neutral wells = 0, positive control = 100;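 active = mean replicate activation score at least 90 and every replicate individually at or above 90; inconclusive = only one of the two criteria met; inactive = neither criterion met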;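 note: higher luciferase means less miR-122 activity so hits act as miR-122 inhibitors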
HIV Env fusion = blocks HIV Env-driven cell-cell fusion; HeLa-JRFL Env/CEM21 cell fusion, luciferase; inhibition, % at 12.3 µM; 360,000 tested, 1.1% active; AID 651610;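 active = mean replicate inhibition score of at least 50 and every replicate individually at or above 50; inconclusive = only one of the two criteria met; inactive = mean below 50 and not all replicates reaching 50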;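 note: 0% = plate neutral controls and 100% = maraviroc near 300 nM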
Wnt act = activates Wnt/beta-catenin signaling in a reporter cell assay; 300,000 tested, 1.2% active; AID 743398; activator, plate reader; activation, % at 9.35 µM; in the data active = activation above about 30%, passing the limit was not always enough; inconclusive = no clear call, values can overlap the other calls;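 note: 0% = neutral control wells and 100% = positive control wells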
MITF act = MITF TRPM1 promoter activation in melanoma cells; SK-MEL-5 TRPM1-promoter luciferase, 24 h; % of positive control, neutral wells = 0; activation, % at 12.5 µM; 300,000 tested, 0.75% active; AID 588334;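 active = mean activation of at least 80% with every replicate also reaching 80%; inconclusive = mean reaches 80% but some replicate falls short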;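 note: 0% = neutral control wells and 100% = parthenolide positive control wells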
Starred values were filed as active, the others as inactive; ! = not active in a repeat; [ ] = dose if it differs, or a comment.

What do the screens show for `O=C(/C=C/c1ccc([N+](=O)[O-])cc1)c1ccco1`?
esBAF inh: 2.4; miR122 inh: -0.3; HIV Env fusion: 8.1; Wnt act: 3.2; MITF act: 2.0

How did O=C(NCC(F)(F)F)[C@@H]1[C@@H](CO)[C@@H]2Cn3c(cccc3=O)[C@@H]2N1C(=O)C1CCCC1 do in these assays?
esBAF inh: -2.8; miR122 inh: -0.3[16.7 µM]

Results for C[C@@H]1CCCCO[C@H](CN(C)C(=O)NC2CCCCC2)[C@@H](C)CN([C@H](C)CO)C(=O)c2cc(NC(=O)Nc3cccc4ccccc34)ccc2O1 ?
esBAF inh: -0.5; miR122 inh: -15.2[16.7 µM]; HIV Env fusion: -1.8[16.7 µM]

What do the screens show for `C[C@H]1CN([C@@H](C)CO)C(=O)c2cc(NS(C)(=O)=O)ccc2O[C@@H]1CN(C)Cc1ccc(Cl)c(Cl)c1`?
esBAF inh: 3.5; miR122 inh: -8.4[16.7 µM]; HIV Env fusion: 61.7*[16.7 µM]

What do the screens show for `COc1cc(CNC(C)c2ccccc2)cc(Cl)c1OCC(=O)Nc1ccccc1` (configuration not stated)?
HIV Env fusion: 70.8*; Wnt act: -3.0; MITF act: -2.3

Results for C[C@H]1CN([C@@H](C)CO)C(=O)c2ccccc2-c2ccccc2CO[C@H]1CN(C)Cc1cccc(F)c1 ?
esBAF inh: 0.7; HIV Env fusion: 62.1*[16.7 µM]

What do the screens show for `CCOc1ccccc1C(=O)N[C@H](C(=O)OCc1csc(CC(=O)Nc2ccc(C)cc2)n1)C(C)C`?
miR122 inh: -0.9; HIV Env fusion: -8.6; Wnt act: -1.3; MITF act: -8.1

Results for C#CCN1C(=O)S/C(=C\c2ccc(N3CCOCC3)cc2C)C1=O ?
HIV Env fusion: -132.2; Wnt act: 56.3*; MITF act: 72.5

Results for COc1ccccc1NS(=O)(=O)c1cc(NC(=O)CCC2CCCC2)ccc1N1CCOCC1 ?
esBAF inh: -1.1; miR122 inh: 119.0*; HIV Env fusion: -5.2; Wnt act: -0.6; MITF act: 6.7

How did Cc1ccc(-c2ccc3c(c2)O[C@@H](CN(C)C)[C@@H](C)CN([C@@H](C)CO)S3(=O)=O)cc1 do in these assays?
esBAF inh: -7.4; miR122 inh: -11.6[16.7 µM]; HIV Env fusion: -3.9[16.7 µM]

What do the screens show for `COc1cc(OC)cc(C(=O)N[C@H](C(=O)OCC(=O)c2c[nH]c3ccccc23)C(C)C)c1`?
esBAF inh: 6.8; miR122 inh: -2.3; Wnt act: -2.1; MITF act: -10.6

How did COc1ccc(NS(=O)(=O)c2cc(NC(=O)C3CC3)ccc2N2CCCCC2)cc1 do in these assays?
esBAF inh: -5.2; miR122 inh: 48.1; HIV Env fusion: 3.9; Wnt act: -0.9; MITF act: -10.6

How did Cc1cc(NCc2ccccn2)n2ncc(-c3ccc(Cl)cc3)c2n1 do in these assays?
miR122 inh: -17.0; HIV Env fusion: -42.5; Wnt act: inconclusive

How did COc1ccc(/C=C(/C#N)S(=O)(=O)c2ccc(C)cc2)cc1 do in these assays?
esBAF inh: -8.0; miR122 inh: 7.8; HIV Env fusion: -26.1; Wnt act: -1.0

What do the screens show for `Cc1cc(C=C(C#N)C#N)c(C)n1-c1ccccc1`?
esBAF inh: 45.8*; miR122 inh: -3.5; MITF act: 43.8

How did COc1cccc(CNC(=O)C[C@@H]2CC[C@@H]3[C@@H](COc4ccc(NC(C)=O)cc4C(=O)N3C)O2)c1 do in these assays?
esBAF inh: 4.8; miR122 inh: -33.3[16.7 µM]; HIV Env fusion: -14.5[16.7 µM]

What do the screens show for `O=C(NCCn1ccc2ccccc21)c1ccc2c(c1)OCO2`?
esBAF inh: 52.1*; miR122 inh: -6.4; HIV Env fusion: -59.8; Wnt act: 38.0*; MITF act: 77.1

Results for CCc1ccc(S(=O)(=O)N/N=C\c2cn(CC(N)=O)c3ccccc23)cc1 ?
HIV Env fusion: -2.5; Wnt act: 1.0; MITF act: -2.4

How did C[C@H]1CCCCO[C@H](CN(C)C(=O)Nc2ccc(F)cc2)[C@@H](C)CN([C@@H](C)CO)C(=O)c2cc(NC(=O)Nc3ccc4c(c3)OCO4)ccc2O1 do in these assays?
esBAF inh: 50.9*!; miR122 inh: -12.8; HIV Env fusion: 18.3; Wnt act: 0.6

Results for C[C@H](CO)N1C[C@H](C)[C@@H](CN(C)C(=O)Nc2cccc3ccccc23)OCCCC[C@H](C)Oc2ccc(NS(=O)(=O)c3cccs3)cc2C1=O ?
esBAF inh: 4.5; miR122 inh: -11.9[16.7 µM]; HIV Env fusion: 24.3[16.7 µM]

Results for Cc1cccc(NC(=O)c2n[nH]c([N+](=O)[O-])c2Br)c1C ?
esBAF inh: 12.8; miR122 inh: 2.0; HIV Env fusion: -131.4; Wnt act: 44.5*; MITF act: 78.9

Assay outcomes from PubChem BioAssay.
